Results reported in ChEMBL document CHEMBL5308504, “Tm Shift (DSF) assay results for EUbOPEN Chemogenomics Library” (2023).
“And” between values parts separate entries of the source, which are not always exact repeats. Identical values can stand only once.

target: Bromodomain-containing protein 4 (Homo sapiens) (UniProt O60885); conditions: Compound concentration 20.0 uM, Protein concentration 2.0 uM, Result type QC Liability

SMILES | ΔTm
O=C(NCCS(=O)(=O)c1ccc(C(F)(F)F)cn1)c1ccc(Cl)cc1 | -3.11 °C
COc1cc(OC)cc(-c2cc3cnc(N)nc3nc2NC(=O)NC(C)(C)C)c1 | -2.72 °C and 0.27 °C
CC(C)Nc1ncnc2cc(OCc3cccc([S@@](C)(=N)=O)c3)c(Br)cc12 | 0.34 °C
NC(=O)c1ccc(-c2nc(-c3ccc4c(c3)OCCO4)c(-c3ccccn3)[nH]2)cc1 | -0.56 °C
Cn1c(C(=O)N[C@@H](CO)c2ccc(C(=O)O)cc2)cc2cc(Cl)ccc21 | 0.27 °C
COCc1c(-c2cc3cc(C)cc(OC)c3s2)c2c(N)ncnn2c1CN[C@@H]1CCNC1=O | 1.53 °C
COc1cc2nc(C)nc(NC3(c4ccccc4)CC3)c2cc1OC | -0.74 °C
O=C(O)/C=C/c1ccc(Cn2ccnc2)cc1 | -0.17 °C
CCc1c(-c2ccc3[nH]ncc3c2)cnc(N)c1-c1ccc(O)cc1 | -1.17 °C
N#Cc1ccc(C#CC[C@@H](C#N)NC(=O)[C@H]2CCCCN2)cc1F | -1.11 °C
Cc1c(NC(=O)COc2ccc(Cl)cc2C(=O)c2cc(F)cc(C(F)(F)F)c2)ccc(C(=O)O)c1F | -0.11 °C and -0.42 °C
CO[C@H]1C[C@@H]2CC[C@@H](C)[C@@](O)(O2)C(=O)C(=O)N2CCCC[C@H]2C(=O)O[C@H]([C@H](C)C[C@@H]2CC[C@@H](O)[C@H](OC)C2)CC(=O)[C@H](C)/C=C(\C)[C@@H](O)[C@@H](OC)C(=O)[C@H](C)C[C@H](C)/C=C/C=C/C=C/1C | -2.02 °C
N#Cc1cccc(-c2c[nH]c3ncnc(N4CCOCC4)c23)c1 | -2.27 °C
CC(C)(C#Cc1ccc(NC(=O)COc2ccccc2C(=O)c2ccccc2)c(Cl)c1)C(=O)O | 0.63 °C
Cc1cnc(Nc2ccc(C(=O)N3CCN(C)CC3)cc2)nc1N[C@@H]1CCC[C@@H]1C(N)=O | -1.32 °C
Cc1cc(-c2cc3ncccc3c(OC[C@H]3CCCNC3)n2)ccc1N(C)C | -2.56 °C
COc1c(-c2cn(C3CCC(=O)NC3=O)nn2)csc1C(=O)N1CCCC1 (centres undefined) | -0.9 °C
CCC(C(=O)Nc1ccc(-c2cc3ccccc3s2)c(C(N)=O)c1)c1nccs1 (centres undefined) | -0.87 °C
CC(C)N(C(=O)C1CCOCC1)c1cc(F)c(Oc2ncc(Cn3nccn3)cc2C(F)(F)F)cc1C(=O)O | -3.14 °C
CCOCCn1cc(C(=O)Nc2ccc(-n3nc(-c4cccnc4)cc3C(F)(F)F)cn2)ccc1=O | -2.09 °C
CC(C)(c1ccc(OCc2cccc(COc3ccc(C(=N)N)cc3)c2)cc1)c1ccc(O[C@@H]2O[C@H](C(=O)O)[C@@H](O)[C@H](O)[C@H]2O)cc1 | 0.58 °C
CN(CCCCCCC1=C(c2cc(F)cc(F)c2)CCCc2cc(O)ccc21)CCCCS(=O)(=O)CCCC(F)(F)F | 1.66 °C
O=C(NCc1ccc(F)cc1)C1CCN(S(=O)(=O)c2cc(Cl)cc(Cl)c2)CC1 | -0.4 °C
O=C(O)[C@]1(Cc2cccc(Nc3nccs3)n2)CC[C@@H](Oc2cccc(Cl)c2F)CC1 | 0 °C
Cc1ccc(C(=O)Nc2cc(N3CCN(C)CC3)cc(C(F)(F)F)c2)cc1-n1cc(-c2cnn(C)c2C)nn1 | -2.13 °C

target: T1, Transcription intermediary factor 1-alpha (Homo sapiens) (UniProt O15164); conditions: Compound concentration 20.0 uM, Protein concentration 2.0 uM, Result type QC Liability
T1 sequence (whole entry): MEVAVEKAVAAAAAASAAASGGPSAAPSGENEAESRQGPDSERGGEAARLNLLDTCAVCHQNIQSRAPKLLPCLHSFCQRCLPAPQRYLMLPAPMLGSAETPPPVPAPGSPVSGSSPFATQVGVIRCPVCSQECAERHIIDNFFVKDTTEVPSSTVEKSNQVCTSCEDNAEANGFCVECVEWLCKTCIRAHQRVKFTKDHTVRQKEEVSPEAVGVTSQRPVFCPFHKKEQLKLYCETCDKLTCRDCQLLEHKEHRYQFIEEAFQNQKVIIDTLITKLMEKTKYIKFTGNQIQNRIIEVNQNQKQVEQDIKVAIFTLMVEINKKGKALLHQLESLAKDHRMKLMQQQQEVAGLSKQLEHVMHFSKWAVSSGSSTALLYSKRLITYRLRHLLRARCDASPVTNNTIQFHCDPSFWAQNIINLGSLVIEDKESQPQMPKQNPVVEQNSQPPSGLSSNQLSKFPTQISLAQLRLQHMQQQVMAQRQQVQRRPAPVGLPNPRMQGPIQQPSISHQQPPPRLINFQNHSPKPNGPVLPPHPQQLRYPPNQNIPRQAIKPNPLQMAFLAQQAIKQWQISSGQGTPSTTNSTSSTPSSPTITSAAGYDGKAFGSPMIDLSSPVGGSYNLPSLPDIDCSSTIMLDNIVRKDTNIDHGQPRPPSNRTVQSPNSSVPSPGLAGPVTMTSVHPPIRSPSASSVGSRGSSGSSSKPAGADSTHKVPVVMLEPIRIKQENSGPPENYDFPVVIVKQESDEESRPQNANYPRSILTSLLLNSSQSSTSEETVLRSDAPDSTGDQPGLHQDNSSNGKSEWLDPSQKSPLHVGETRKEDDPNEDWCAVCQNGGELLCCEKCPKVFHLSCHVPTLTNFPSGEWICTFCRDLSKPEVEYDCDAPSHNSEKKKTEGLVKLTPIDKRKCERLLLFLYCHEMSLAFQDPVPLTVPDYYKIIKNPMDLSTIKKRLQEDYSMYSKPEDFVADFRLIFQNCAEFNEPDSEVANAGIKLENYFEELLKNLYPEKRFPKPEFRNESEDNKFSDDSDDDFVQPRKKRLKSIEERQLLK

SMILES | ΔTm
C=CC(=O)Nc1cccc(C(=O)Nc2ccc(Nc3cc(-c4c(-c5ccc(F)cc5)nc(SC)n4C)ccn3)cc2)c1 | -0.89 °C
COc1c(OCCCN2CCOCC2)ccc2c1N=C(NC(=O)c1cnc(N)nc1)N1CCN=C21 | -2.86 °C
Clc1ccccc1C(c1ccccc1)(c1ccccc1)n1ccnc1 | -5.38 °C
Cc1cccc(-c2nn3c(c2-c2ccnc4ccc(C(N)=O)cc24)CCC3)n1 | -2.8 °C
C[C@H](NC(=O)c1cc(Cl)ccc1Oc1ccc(F)cc1)c1ccc(C(=O)O)cc1 | -0.34 °C
CC1CN(CC(=O)N2CC(C)(C)c3nc(CO)c(Cc4ccc(F)cc4)cc32)C(CN2CCOCC2C)CN1 (centres undefined) | -3.23 °C
N=C(N)NCCC[C@H](NC(=O)C(c1ccccc1)c1ccccc1)C(=O)NCc1ccc(CNC(N)=O)cc1 | 0.24 °C
CC(=O)N1CCC(c2ccc(C(=O)NC(=N)N)cc2C(F)(F)F)CC1 | 0.53 °C
CC(C)(C)c1cc(NC(=O)c2csc(Nc3ccccn3)n2)no1 | 1.12 °C
CN[C@@H](C)C(=O)N[C@H](C(=O)N1CCC[C@H]1C(=O)N[C@@H]1CCCc2ccccc21)C1CCCCC1 | -1.41 °C
CCn1ccc(Nc2ncc3c(n2)-c2c(nn(C)c2-c2ccc(-c4cnn(C)c4)cc2Cl)CC3)n1 | -2.64 °C
O=C(Nc1ccc(N2CCC(C(=O)N3CCOCC3)CC2)cc1)c1cnc(Oc2ccccc2)nc1 | -0.59 °C
O=C(Nc1ccccc1C(=O)O)c1cc(S(=O)(=O)c2ccccc2)ccc1Cl | 0.36 °C
Cn1cc(C(=O)O)c2ccc(N3CCC(OCc4c(-c5c(Cl)cccc5Cl)noc4C4CC4)CC3)cc21 | -2.91 °C
O=C(NCCS(=O)(=O)c1ccc(C(F)(F)F)cn1)c1ccc(Cl)cc1 | -2.42 °C
COc1cc(OC)cc(-c2cc3cnc(N)nc3nc2NC(=O)NC(C)(C)C)c1 | -2.2 °C and -1.8 °C
CC(C)Nc1ncnc2cc(OCc3cccc([S@@](C)(=N)=O)c3)c(Br)cc12 | 0.14 °C
NC(=O)c1ccc(-c2nc(-c3ccc4c(c3)OCCO4)c(-c3ccccn3)[nH]2)cc1 | -0.21 °C
Cn1c(C(=O)N[C@@H](CO)c2ccc(C(=O)O)cc2)cc2cc(Cl)ccc21 | 0.31 °C
COCc1c(-c2cc3cc(C)cc(OC)c3s2)c2c(N)ncnn2c1CN[C@@H]1CCNC1=O | 0.22 °C

SMILES | ΔTm
COc1cc2nc(C)nc(NC3(c4ccccc4)CC3)c2cc1OC | 0.43 °C
O=C(O)/C=C/c1ccc(Cn2ccnc2)cc1 | -0.33 °C
CCc1c(-c2ccc3[nH]ncc3c2)cnc(N)c1-c1ccc(O)cc1 | -2.74 °C
N#Cc1ccc(C#CC[C@@H](C#N)NC(=O)[C@H]2CCCCN2)cc1F | 0.64 °C
Cc1c(NC(=O)COc2ccc(Cl)cc2C(=O)c2cc(F)cc(C(F)(F)F)c2)ccc(C(=O)O)c1F | 0.4 °C and 0.46 °C
CO[C@H]1C[C@@H]2CC[C@@H](C)[C@@](O)(O2)C(=O)C(=O)N2CCCC[C@H]2C(=O)O[C@H]([C@H](C)C[C@@H]2CC[C@@H](O)[C@H](OC)C2)CC(=O)[C@H](C)/C=C(\C)[C@@H](O)[C@@H](OC)C(=O)[C@H](C)C[C@H](C)/C=C/C=C/C=C/1C | -0.81 °C
N#Cc1cccc(-c2c[nH]c3ncnc(N4CCOCC4)c23)c1 | -2.93 °C
CC(C)(C#Cc1ccc(NC(=O)COc2ccccc2C(=O)c2ccccc2)c(Cl)c1)C(=O)O | 0.79 °C
Cc1cnc(Nc2ccc(C(=O)N3CCN(C)CC3)cc2)nc1N[C@@H]1CCC[C@@H]1C(N)=O | -3.2 °C
Cc1cc(-c2cc3ncccc3c(OC[C@H]3CCCNC3)n2)ccc1N(C)C | -2.49 °C
COc1c(-c2cn(C3CCC(=O)NC3=O)nn2)csc1C(=O)N1CCCC1 (centres undefined) | -2.25 °C
CCC(C(=O)Nc1ccc(-c2cc3ccccc3s2)c(C(N)=O)c1)c1nccs1 (centres undefined) | 0.44 °C
CC(C)N(C(=O)C1CCOCC1)c1cc(F)c(Oc2ncc(Cn3nccn3)cc2C(F)(F)F)cc1C(=O)O | 0.13 °C
CCOCCn1cc(C(=O)Nc2ccc(-n3nc(-c4cccnc4)cc3C(F)(F)F)cn2)ccc1=O | 0.27 °C
CC(C)(c1ccc(OCc2cccc(COc3ccc(C(=N)N)cc3)c2)cc1)c1ccc(O[C@@H]2O[C@H](C(=O)O)[C@@H](O)[C@H](O)[C@H]2O)cc1 | -5.37 °C
CN(CCCCCCC1=C(c2cc(F)cc(F)c2)CCCc2cc(O)ccc21)CCCCS(=O)(=O)CCCC(F)(F)F | 1.21 °C
O=C(NCc1ccc(F)cc1)C1CCN(S(=O)(=O)c2cc(Cl)cc(Cl)c2)CC1 | 0.44 °C
O=C(O)[C@]1(Cc2cccc(Nc3nccs3)n2)CC[C@@H](Oc2cccc(Cl)c2F)CC1 | -1.24 °C
Cc1ccc(C(=O)Nc2cc(N3CCN(C)CC3)cc(C(F)(F)F)c2)cc1-n1cc(-c2cnn(C)c2C)nn1 | -1.79 °C
